# Source: PubChem (University of Pittsburgh Molecular Library Screening Center)
# HIV RNase H inh-1 = inhibitors of HIV-1 reverse transcriptase RNase H; 1.9% of 65,000 active; AID 565; inhibition, % at 10 µM; RT-RNase H RNA/DNA duplex cleavage, fluorescence; P04585; in the data active = inhibition above about 50%
# HIV RNase H inh-2 = confirmation of HIV-1 reverse transcriptase RNase H inhibitors | shares compounds with HIV RNase H inh-1 | Recombinant RT RNase H, fluorescent RNA/DNA duplex cleavage | inhibition, % at 10 µM | 39% of 1,000 active; in the data active = inhibition above about 48%
# * hit, by the source's call; ? = inconclusive. This is one part of a sample in which hits are shown more often than they occur.
SMILES,HIV RNase H inh-1,others
CSc1nnnn1-c1cccc(O)c1,-4,
CC(C)OC(=O)CSc1nc2ncccc2[nH]1,-16,
Nn1cnn(Cc2ccccc2)c1=S,73*,HIV RNase H inh-2=?
CCn1c(SCc2c(F)cccc2Cl)nnc1-c1ccco1,-6,
Cc1cc(C)n(-c2nc3ccccc3c(=O)n2OCC(=O)Nc2c(C)cccc2C)n1,-2,
Cc1ccccc1N=C1NC(=O)CS1,-3,
COc1cc(OC)c(C2C(C#N)=C(N)OC3=C2C(=O)CC(C)C3)cc1OC (stereo unspecified),3,
Cc1ccc2nc(NC(=O)CSc3nc4c(c(=O)n3C)SC(C)C4)sc2c1 (stereo unspecified),79*,HIV RNase H inh-2=42
Cc1ccsc1-c1nc(CSCC(=O)NCc2ccc3c(c2)OCO3)c(C)o1,-54,
O=C(Nc1ccc(S(=O)(=O)NC2CCCC2)cc1)c1cnccn1,-7,
Cc1ccc(-c2nc3cnccn3c2Nc2ccc3c(c2)OCO3)o1,-3,
Cc1cccc(-n2ccnc2SCC(=O)Nc2nccs2)c1C,-41,
O=C(Nn1c(Cc2cccs2)nc2ccccc2c1=O)c1cccs1,-16,
COc1ccccc1NC(=O)CSc1nnc(COc2ccc(Cl)cc2)n1Cc1ccco1,-9,
COCCSc1ccccc1C(=O)N1CCN(Cc2ccc3c(c2)OCO3)CC1,-3,
Cc1ccc(NC(=O)c2ccc3c(c2)N(CC(=O)N2CCCCC2)C(=O)C(C)(C)O3)cc1,-11,
CC(=O)c1cc2c(cc1NC(=O)CN1CCCCC1C)OCO2 (stereo unspecified),0,
CCc1ccccc1N1C(=O)C2CC(C)=C(C)CC2C1=O (stereo unspecified),-2,
CC(C)c1cc(CN2CCN(CCC#N)CC2)cc(C(C)C)c1O,-2,
Cc1ccc(-n2c(CSc3nc(C)cc(C)n3)nnc2SCC(=O)N2CCCC2)cc1,-2,
COc1ccc(N2CSC3=C(C#N)C(c4ccc(OC)c(OC)c4)CC(=O)N3C2)c(OC)c1 (stereo unspecified),82*,HIV RNase H inh-2=67*
CCOc1ccc(C2=Nn3c(nnc3-c3ccccc3OC)SC2)cc1,3,
CCc1nc(SCc2cc(Cl)ccc2OC)n[nH]1,-64,
O=C1NCCN1Cc1cccc(Cl)c1,-20,
CCOc1ccc(NC(=O)CSc2nnc(COc3c(C)cccc3C)o2)cc1,2,
SMILES,HIV RNase H inh-1,others
O=C1CCN(C(=O)c2ccccc2)C2CCCCC12 (stereo unspecified),-3,
Cn1c(=O)c(C(=O)Nc2cccnc2)c(O)c2ccccc21,-13,
Cc1ccc(CNc2ccc(O)cc2)cc1,57*,HIV RNase H inh-2=3
CC(=O)/C(CN1CCCCC1)=N\O,-10,
CCCCNC(=O)c1ccc2nc(-c3ccco3)c(-c3ccco3)nc2c1,92*,HIV RNase H inh-2=2
Clc1ccccc1-c1nnc2sc(-c3ccc(Br)o3)nn12,-20,
COc1ccc(Cn2nnnc2C(c2cccs2)N2CCN(c3ccccc3)CC2)cc1 (stereo unspecified),9,
Cc1sc(NC(=O)c2oc3ccccc3c2C)c(C#N)c1C,57*,HIV RNase H inh-2=83*
CCN(C(=O)CN1CCN(c2ccc(OC)cc2)CC1)c1c(N)n(Cc2ccccc2)c(=O)[nH]c1=O,3,
CCOC(=O)c1cc2sccc2n1CC(=O)N1c2ccccc2CC1C (stereo unspecified),57*,HIV RNase H inh-2=?
COC(=O)C1C2C=CC3(CN(Cc4ccco4)C(=O)C13)O2 (stereo unspecified),-2,
CC1(C)Cc2c(sc3nc(SCC(=O)NCc4ccco4)n(-c4ccccc4)c(=O)c23)CS1,13,
C=CCn1c(SCC(=O)NCc2ccccc2)nnc1-c1ccccc1O,-3,
CCOC(=O)N1CCC(N2C(=O)c3ccccc3C2Nc2ccc(Cl)cn2)CC1 (stereo unspecified),-2,
CCOC(=O)c1c(N)sc2c1CCC(C)C2 (stereo unspecified),5,
Cc1ccc(C2C(C#N)=C(N)SC(N)=C2C#N)c(C)c1,83*,HIV RNase H inh-2=4
CCCSc1nc2c(c(=O)[nH]c(=O)n2C)n1Cc1ccc(C)cc1,5,
Cc1ccccc1Nc1nnc(SCC(=O)NC(=O)NCc2ccco2)s1,67*,HIV RNase H inh-2=20
C=CCc1c(C)[nH]c(=S)c(C#N)c1C,77*,HIV RNase H inh-2=59*
O=C(c1oc2ccccc2c1CSCc1ccccc1)N1CCN(c2ncccn2)CC1,-6,
Cc1ccc2[nH]c(=O)c(CN(CCCN3CCOCC3)C(=O)Nc3cccc(Cl)c3)cc2c1,-6,
O=c1c2ccccc2n2nnnc2n1-c1ccccc1,-14,
CCC(c1nnnn1C1CCCCC1)N(Cc1ccco1)Cc1cc2ccc(OC)cc2[nH]c1=O (stereo unspecified),-8,
CCCn1nnnc1SCC(=O)NCc1ccc2c(c1)OCO2,2,
Cc1ccc2c(c1)N(CC(=O)NCCc1c[nH]c3ccccc13)C(=O)CO2,6,
